As a reminder, the inhibition is the relative decrease from the control value, in per cent. The viability is a read-out of living cells in per cent, often relative to untreated cells.

Data on five molecules can be found in PubChem BioAssay.

Values joined by “and” are separate entries in the source; they are usually repeats but may differ in a detail not shown here. Identical values can stand only once. Active and inactive are the calls of the source.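 Rule for the calls, unless noted: active = compounds that lower viability of the colon cancer cells in the luminescence readout, with no numeric limit stated; inactive = the rest.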

Test [1] is described as follows: stimulators of insulin release from INS-1E, primary screen, cell-based, 5 mM glucose, NPC library (AID 1117329;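 active = compound raises insulin release from rat beta cells at 5 mM glucose, no numeric limit stated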). Conditions: rat INS-1E insulin secretion, at 10 µM, stronger effect = higher value.
A short description of test [2]: growth inhibition of GSK3B-pretreated HCT116 cells – cell-based, CellTiter-Glo, 0.2 to 20 µM (AID 1117336;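 active = compounds lowering colon cancer cell viability after pretreatment blocking the GSK3B kinase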). Conditions: HCT116 viability after GSK3B inhibitor, at 20 µM, stronger effect = higher value. A general note: In ATP-based viability assays light output follows the ATP content of the culture.
Test [3] in a line: inhibition of endothelial tube formation, primary screen, imaging, VEGF stimulated, CD31 staining, tube area, NPC library (AID 1117340;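 active = compound that reduces growth-factor-driven endothelial tube area in a mixed cell culture, no cutoff stated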). The settings on record: VEGF-stimulated ADSC/ECFC co-culture, at 10 µM, stronger effect = higher value.
Test [4] in a line: GLP1 release stimulators, primary, NCI-H716, NPC library (AID 1117341;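 active = compound raises GLP1 secretion from the human gut endocrine cells, with no numeric limit stated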). Conditions: NCI-H716 cells, at 10 µM, stronger effect = higher value.
Test [5] can be described thus: HCT116 colon cancer cell growth inhibition, primary screen, CellTiter-Glo luminescence, NPC library (AID 1117342;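 active = compounds that lower survival of HCT116 colon cancer cells in the luminescence readout, no numeric limit stated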). Conditions: at 20 µM (top of the series).
Test [6] in a line: reduced SW480 viability measured with CellTiter-Glo, NPC library, primary (AID 1117343). The settings on record: CellTiter-Glo luminescence; at 20 µM (top of the series) unless noted.
A short description of test [7]: NPC library primary testing for decreased DLD-1 cell viability via CellTiter-Glo (AID 1117346;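 active = compounds that lower survival of DLD-1 colon cancer cells in the luminescence readout, no cutoff given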). Conditions: DLD-1 viability, CellTiter-Glo luminescence; at 20 µM (top of the series).
A short description of test [8]: compounds altering viability of human ES cells (AID 493140; call rule not given here;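 note: cells exposed to compounds for four days before counting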). The settings on record: human embryonic stem cell survival screen; stronger effect = higher value.
The target in test [9] is 6-phosphogluconate dehydrogenase, decarboxylating (Homo sapiens) (UniProt P52209). The test can be described thus: inhibition of human phosphogluconate dehydrogenase – biochemical, recombinant enzyme, NADPH absorbance, primary screen (AID 1159550;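 active = at least 20% inhibition of 6-phosphogluconate dehydrogenase activity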). Conditions: recombinant 6PGD, NADPH absorbance 341 nm; at 10 µM; stronger effect = higher value.
6-phosphogluconate dehydrogenase, decarboxylating (Homo sapiens), sequence (P52209 whole entry, looked up): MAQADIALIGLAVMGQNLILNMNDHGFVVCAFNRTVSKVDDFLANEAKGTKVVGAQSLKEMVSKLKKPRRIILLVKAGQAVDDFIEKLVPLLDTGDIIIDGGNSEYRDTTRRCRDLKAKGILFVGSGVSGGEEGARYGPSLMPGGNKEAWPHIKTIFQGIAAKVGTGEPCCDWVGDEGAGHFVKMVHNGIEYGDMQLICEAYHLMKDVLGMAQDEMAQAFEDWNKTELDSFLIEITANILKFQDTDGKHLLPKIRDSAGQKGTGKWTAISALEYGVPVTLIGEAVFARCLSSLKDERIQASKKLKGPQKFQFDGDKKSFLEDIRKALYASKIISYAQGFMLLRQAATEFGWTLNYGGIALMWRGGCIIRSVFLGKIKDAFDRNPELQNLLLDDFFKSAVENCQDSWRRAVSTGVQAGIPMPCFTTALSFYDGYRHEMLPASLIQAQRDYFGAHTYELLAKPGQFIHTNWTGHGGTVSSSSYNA
A short description of test [10]: modulation of C. elegans fzo-1 (AID 1259413; call rule not given here;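 note: fzo-1 mutant C. elegans worms in liquid wells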). Conditions: C. elegans fzo-1 modulator screen, mean read-out; stronger effect = higher value.
Test [11] can be described thus: EMT-state selective cytotoxicity in co-culture – imaging, PC-3E GFP, TEM4-18 mCherry, primary screen (AID 1345086;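 active = compounds killing one labelled cell type while sparing the other, by normalised counts and ratio limits, not self-fluorescent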;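 for all read-outs here: cells exposed to compound for 72 h before imaging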;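 for red/green cell ratio (normalised): normalised mesenchymal count divided by normalised epithelial count so high means epithelial killing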). The settings on record: PC-3E GFP / TEM4-18 mCherry co-culture, imaging cell counts, at 1 µM; for red/green cell ratio (normalised): actives lie on both sides, counts scaled to control wells, 1 = unselective.
Test [12] is described as follows: viability loss with induced miR-34 in A549 – imaging, A549 dox-inducible miR-34, nuclei and caspase counts, primary screen (AID 1347080;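 active = compounds whose cell count with miR-34 switched on is under 0.7 times the count with it off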). Conditions: A549 miR-34 inducible, Hoechst nuclei count, 48 h.
Test [13] in a line: MELAS cybrid and Rieske KO viability enhancers – cell-based, MELAS cybrids, Rieske KO mouse fibroblasts, CellTiter-Glo, primary screen (AID 1508586;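 active = mean z-score across replicates of 1.96 or higher in either the MELAS or the Rieske mutant cell line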;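 note: z relative to plate mean and SD of compound and empty wells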). Conditions: low glucose.
The target of test [14] is NAD(+) hydrolase SARM1 (Homo sapiens) (UniProt Q6SZW1). The test can be described thus: blocking NAD cleavage by SARM1 SAM-TIR – cell lysate, NAD-Glo luminescence (AID 1508614;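 active = compound whose remaining NAD level is above about 45 nM, limit read from the data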;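 note: higher remaining NAD means stronger inhibition of SARM1 NADase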). The settings on record: SAM-TIR HEK293T lysate NADase, at 1 µM, stronger effect = higher value.
NAD(+) hydrolase SARM1 (Homo sapiens), sequence (Q6SZW1 whole entry, looked up, the tested form may be a part): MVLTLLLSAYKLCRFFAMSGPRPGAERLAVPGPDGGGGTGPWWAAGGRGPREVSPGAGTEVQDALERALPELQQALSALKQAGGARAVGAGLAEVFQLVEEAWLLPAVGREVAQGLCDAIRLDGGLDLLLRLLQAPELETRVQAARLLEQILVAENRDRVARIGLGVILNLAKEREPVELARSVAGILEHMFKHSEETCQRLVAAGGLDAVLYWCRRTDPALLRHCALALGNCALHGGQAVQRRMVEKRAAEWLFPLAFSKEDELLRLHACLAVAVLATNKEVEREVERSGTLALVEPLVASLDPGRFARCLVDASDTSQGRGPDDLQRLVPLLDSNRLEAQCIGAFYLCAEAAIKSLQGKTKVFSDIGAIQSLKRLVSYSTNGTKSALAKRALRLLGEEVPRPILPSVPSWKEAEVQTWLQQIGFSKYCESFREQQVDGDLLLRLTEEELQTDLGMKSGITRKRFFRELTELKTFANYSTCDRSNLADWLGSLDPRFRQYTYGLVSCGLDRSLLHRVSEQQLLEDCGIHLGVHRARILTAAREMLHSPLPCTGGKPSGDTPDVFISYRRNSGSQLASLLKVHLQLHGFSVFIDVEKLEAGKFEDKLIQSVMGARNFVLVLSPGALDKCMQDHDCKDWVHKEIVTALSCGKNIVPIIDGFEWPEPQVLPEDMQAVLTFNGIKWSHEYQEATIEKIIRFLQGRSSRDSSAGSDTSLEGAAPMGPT
The target of test [15] is Mitogen-activated protein kinase 7 (Homo sapiens) (UniProt Q13164). The test can be described thus: Gal4-ERK5 driven luciferase induction – cell-based, HTS, primary screen (AID 1508626;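 active = luciferase signal above three times the same-plate solvent-only control wells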;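 note: luciferase driven by Gal4-ERK5 fusion binding five Gal4 sites before minimal TATA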). Conditions: HeLa Gal4-ERK5 transactivation, 18 h, at 5 µM, stronger effect = higher value.
Mitogen-activated protein kinase 7 (Homo sapiens), sequence (Q13164 whole entry, looked up, the tested form may be a part): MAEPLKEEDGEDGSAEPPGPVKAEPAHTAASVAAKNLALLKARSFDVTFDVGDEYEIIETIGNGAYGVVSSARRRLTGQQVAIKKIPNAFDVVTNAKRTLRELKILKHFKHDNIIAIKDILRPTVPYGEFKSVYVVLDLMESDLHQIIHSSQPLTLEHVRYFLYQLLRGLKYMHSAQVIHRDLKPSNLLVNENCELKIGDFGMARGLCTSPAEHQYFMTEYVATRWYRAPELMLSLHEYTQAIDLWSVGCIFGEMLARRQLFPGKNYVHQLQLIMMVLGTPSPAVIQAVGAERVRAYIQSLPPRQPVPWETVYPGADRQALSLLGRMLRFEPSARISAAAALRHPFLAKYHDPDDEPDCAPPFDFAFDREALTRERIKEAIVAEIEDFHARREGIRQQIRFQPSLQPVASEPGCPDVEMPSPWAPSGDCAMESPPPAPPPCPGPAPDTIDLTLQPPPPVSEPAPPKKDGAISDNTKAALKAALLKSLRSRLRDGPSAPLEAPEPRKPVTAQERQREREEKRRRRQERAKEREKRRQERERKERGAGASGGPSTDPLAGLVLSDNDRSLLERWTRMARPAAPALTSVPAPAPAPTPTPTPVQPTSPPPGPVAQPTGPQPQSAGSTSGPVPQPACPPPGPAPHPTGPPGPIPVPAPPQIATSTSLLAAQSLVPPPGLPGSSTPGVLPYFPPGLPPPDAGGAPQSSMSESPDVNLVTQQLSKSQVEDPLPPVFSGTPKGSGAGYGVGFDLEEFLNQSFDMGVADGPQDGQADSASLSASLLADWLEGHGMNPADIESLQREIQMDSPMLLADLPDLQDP
Test [16] is described as follows: P. berghei load reduction in hepatocytes – cell-based, HepG2, luciferase luminescence, HepG2 viability, primary screen (AID 624349; in the data active = parasite load remaining mostly below about 12%, no sharp cut-off; inactive = mostly above about 10%;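 note: 100% = mean of DMSO negative control wells on the same plate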). Conditions: P. berghei liver stage in HepG2, luciferase luminescence, concentration not given here; parasite load remaining: stronger effect = lower value; viability: measured here: HepG2 viability without parasites.
Test [17] can be described thus: Wnt pathway potentiators raising nuclear beta-catenin – imaging, WNT3A-conditioned medium, mouse C2C12, NPC library, primary screen (AID 1117326; in the data active = nuclear beta-catenin stimulation mostly above about 4.2%, no sharp cut-off; inactive = mostly below about 10%). Conditions: stronger effect = higher value.
A short description of test [18]: galactose survival enhancers in mitochondrial complex I cybrids – cell-based, galactose medium, ATP luminescence, primary screen (AID 1645843;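 active = z-score of at least 1.8 in each of two replicates, scored against plate mean and spread of sample wells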;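 note: positive z means more ATP and so rescue of galactose-driven cybrid death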). Conditions: complex I mutant cybrid cells, 72 h, stronger effect = higher value.
The mark [19] stands for this setting: measured here: epithelial PC-3E GFP cell survival.
Setting [20] is: measured here: mesenchymal TEM4-18 mCherry cell survival.
Setting [21] is: MELAS cybrid survival, CellTiter-Glo 48 h, stronger effect = higher value.
[22] abbreviates: Rieske KO mouse fibroblast survival, CellTiter-Glo 72 h.

Take `CCN(CC)CC(=O)Nc1c(C)cc(C)cc1C`: the insulin secretion stimulation in test [1] is -0.3% (inactive). Besides, the viability decrease in test [2] was -7.6% (inactive). Moreover, the tube area decrease in test [3] is 7.2% (inactive). In test [4], the GLP1 secretion stimulation is -3.6% (inactive). Besides, the inhibition of viability in [5] is 4.6% (inactive). Further, the viability decrease (inhibition) in test [6] is 6% (inactive); in test [7] it was -2% (active).

As for `CO[C@]1(NC(=O)CSC(F)F)C(=O)N2C(C(=O)O)=C(CSc3nnnn3CCO)CO[C@H]21`, the insulin secretion stimulation in [1] is 0.75% (inactive). The viability decrease in [2] was 11.4% (inactive). Besides, the tube area decrease in [3] is 7.5% (inactive). In addition, the GLP1 secretion stimulation in test [4] is 4% (inactive). Moreover, the inhibition of viability in test [5] was -0.4% (inactive). The values for the viability decrease (inhibition) in test [6] and in test [7] were -2.1% (inactive) and -3.6% (inactive), respectively.

Regarding `O=C1CN(/N=C/c2ccc([N+](=O)[O-])o2)C(=O)N1`, the survival in test [8] was 10.8 (inactive). Also, in test [1], the insulin secretion stimulation was -2.7% (inactive). The viability decrease in test [2] was 26.8% (inactive). Also, the tube area decrease in test [3] is -36% (inactive). Besides, the GLP1 secretion stimulation in [4] is -0.3% (inactive). Besides, in [5], the inhibition of viability is 18.2% (inactive). In addition, the viability decrease (inhibition) is 46.4% (active) in [6] and 8.55% (inactive) in test [7]. Besides, the inhibition in [9] is -10.5% (inactive). Further, the mean signal in test [10] is 245 (inactive). Moreover, the red/green cell ratio (normalised) in test [11] is 0.97 (inactive). The normalised cell number in [11] (setting [19]) was 1.08; in [11] (setting [20]), 1.05. For the same molecule, the fold change in test [12] (stronger effect = lower value, cell number ratio, induced over uninduced) is 0.928 (inactive) and 0.958 (inactive); in test [12] (measured here: relative caspase fold change +Dox/-Dox), 1.23 and 1.67. The cell count in [12] (measured here: total cells with miR-34 induction, stronger effect = lower value) was 8440 and 12500; in [12] (measured here: total cells without miR-34 induction), 9100 and 13100. Further, the z-score in test [13] (setting [21]) was -2.68 (inactive); in test [13] (setting [22]) it was -2.1. Besides, in test [14], the remaining NAD is 10 nM (inactive). Besides, the luciferase signal in test [15] is 40 AU (inactive).

Take `NC(=O)c1cccnc1`: the parasite load remaining in test [16] was 64% (inactive) and 68.4% (inactive) and 18% (inactive). The viability in [16] is 200% and 89.4% and 114%. For the same molecule, the nuclear beta-catenin stimulation was 0.1% (inactive) in test [17] (at 10 µM) and 7.7% in test [17] (stimulation, at 2 µM). Besides, the viability decrease in test [2] was 7% (inactive). Further, the tube area decrease in test [3] is -7.9% (inactive). The inhibition of viability in [5] was 11.2% (inactive). For the same molecule, the viability decrease (inhibition) is 1.3% (inactive) in [6] and 4.3% (inactive) in [7]. The mean signal in [10] was 256 (inactive). In test [11], the red/green cell ratio (normalised) is 1.14 (inactive). For the same molecule, the results for the normalised cell number in test [11] (setting [19]) and in [11] (setting [20]) were 1.05 and 1.2, respectively. Further, the z-score in test [13] (setting [21]) was -0.258 (inactive) and -0.151 (inactive) and -0.172 (inactive); in [13] (setting [22]) it was 0.704 and -0.543 and -0.673; in [18], 0.75 (inactive) and 0.635 (inactive). In [15], the luciferase signal is 32 AU (inactive).

With `COCCOCC(OC)OC`, the nuclear beta-catenin stimulation was 1.2% (inactive) in test [17] (at 10 µM) and 10.8% in test [17] (stimulation, at 2 µM). Besides, the viability decrease in [2] is 0.6% (inactive). In test [5], the inhibition of viability was 12.5% (inactive). The results for the viability decrease (inhibition) in test [6] and in test [7] were -8.8% (inactive) and 6.9% (inactive), respectively.
